# Screens deposited in PubChem BioAssay by National Center for Advancing Translational Sciences (NCATS).
# NS1 inh – blocks influenza NS1 protein function | Potency, µM (titrated, usually from 46.1 µM), without a hit: at the top dose activity, positive = more growth | hit rate 0.4% among 270,000; also: potency is read from the fitted curve at half-maximal effect; actives are rising curves; nearly all actives have a fitted effect of over 50% in size
#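 OD600 was taken as the measure of yeast growth restored by compound in an NS1-expressing S. cerevisiae strain. Cells had been washed out of glucose medium and diluted 1:100 into galactose -URA medium, pH 6.0.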
# SARS PLpro yeast – SARS-CoV PLP inhibition in yeast. hit rate 0.19% among 330,000. Potency, µM (top dose mostly 32.9 µM), inactives show at the highest dose activity, positive = growth rescue, actives largely listed as activators. S. cerevisiae expressing SARS-CoV PLpro, growth rescue; also: potency is read from the fitted curve at half-maximal effect; 0% is about no effect; nearly all actives have a fitted effect of over 55% in size
# Shiga inhibitor – inhibitors of Shiga toxin in Vero cells. Vero cells, Shiga toxin protein synthesis inhibition reporter. hit rate 9.2% among 290,000. inhibition, % at 38.7 µM; in the data active = inhibition mostly above about 28%, no sharp cut-off; inactive = mostly below about 43%; also: 0% is about no effect
# CHX counter – counter-screen hit for Shiga toxin inhibitors, cycloheximide | AID 2314 | hit rate 12% among 300,000 | cell reporter, cycloheximide protein synthesis inhibition counterscreen | max response, %; in the data active = max response mostly above about 13%, no sharp cut-off; inactive = mostly below about 14%; also: read at 38.3 µM for the half of the compounds with a filed dose; 0% is about no effect
# The depositor's hits bear a star; ? = inconclusive; · = no result given; [ ] = remark or other dose. A selection: hits, their analogues and other compounds. The true share with any hit is near 12%. Unless noted, calls follow the shape of the full dose curve.
SMILES,NS1 inh,SARS PLpro yeast,Shiga inhibitor,CHX counter
O=C(CN(Cc1ccco1)S(=O)(=O)c1cccs1)Nc1ccccc1C(F)(F)F,-3.7%,6.3%,42.1*,24.3*
CC(C)CCNC(=O)c1ccc(Cl)c(NC(=O)Cc2ccccc2)c1,10.0%,15.7%,45.2*,16.3
CN(C(=S)Nc1ccc(F)cc1)C1(c2ccccc2Cl)CCCCC1=O (stereo not drawn),2.0%,-12.5%,-3.5,-1.6
COc1ccc(C(=O)OCCOc2ccccc2C(C)=O)c(O)c1,-0.7%,-1.8%,40.8,12.7*
Oc1ccc(Cl)cc1,·,-0.1%,·,·
FC(F)(F)c1cnc(-c2cnc3c(-c4ccc(Cl)cc4)cnn3c2)c(Cl)c1,-2.4%,-1.4%,14.0,-2.0
O=C(COc1ccc(F)cc1)N1CCCc2ccccc21,-2.2%,-14.4%,44.2,11.3
CC(=O)Nc1ccc(NC(=O)CSc2nccn2Cc2ccco2)cc1,1.7%,0.9%,59.5*,16.9*
Cc1ccc(C(=O)N/N=C/c2cc(Br)ccc2O)cn1,-112.9%,15.8%,·,15.6*
N#CC1=C(N)Oc2c(oc(CO)cc2=O)C1c1ccsc1 (stereo not drawn),-2.4%,-0.1%,-14.6,9.6
Cc1ccc(C(=O)NCC(=O)OCC(=O)NCC(F)(F)F)cc1,·,-2.5%,-5.5,17.6*
Cc1nc(Cc2nnc(SCC(=O)Nc3c(C)cccc3C)o2)cs1,·,8.9%,·,·
CCOCCCNC(=O)c1ccc(OC(C)=O)cc1,12.3%[9.22 µM],-2.3%,-7.4,1.0
O=C(CSc1nnc2n1CCCCC2)Nc1ccc(N2CCOCC2)cc1,5.1%,0.6%,10.8,-1.7
COC(=O)c1cc(NC(=O)CN(C)Cc2ccccc2)cc(C(=O)OC)c1,1.3%,0.3%,7.3,7.2
O=C(N/N=C/c1ccc([N+](=O)[O-])o1)c1ccc(NS(=O)(=O)c2cccs2)cc1,4.7%,-1.6%,-8.8,-0.9
CC(C)(C)[C@@H]1COC(=O)[C@H](Cc2ccc(F)cc2)C/C=C\C[C@H](CC(=O)N(CCO)Cc2ccccc2)C(=O)N1,·,-39.1%,·,·
Cc1ccc(NC(=O)COC(=O)C2CC2)c(Br)c1,18.5%,0.4%,61.5*,40.3*
Nc1nonc1-c1noc(COc2ccccc2Cl)n1,-7.3%,6.4%,82.8*,22.7*
O=C(CN1CCN(Cc2ccc(Cl)cc2)CC1)N/N=C/c1c[nH]c2ccccc12,4.6%,-3.1%,4.7,-6.2
CCOC(=O)N1CCN(S(=O)(=O)N2CCCC(C(=O)NCc3cccc(OC)c3)C2)CC1 (stereo not drawn),-1.2%,1.8%,-1.9,-0.5
CCOC(=O)/C=C/COc1ccccc1[N+](=O)[O-],·,-16.2%,102.5*,46.7*
CCOC(=O)c1cc(C(C)(C)C)oc1CNC(=O)c1c(C)oc2c1CCCC2,-8.1%,-10.0%,73.1*,22.8
Cc1c(NC(=O)c2ccc(CC(C)C)o2)c(=O)n(-c2ccccc2)n1C,1.9%,-1.0%,-2.0,1.4
O=C(Nc1cccc(F)c1)Nc1ccc2c(c1)OCO2,-37.3%,-3.1%,85.0*,59.1*
SMILES,NS1 inh,SARS PLpro yeast,Shiga inhibitor,CHX counter
COC(=O)c1ccc(CNS(=O)(=O)c2ccc3ccccc3c2)cc1,-1.3%,-12.4%,-11.1,-3.8
OCCn1c(-c2ccc(F)cc2)csc1=Nc1ccccc1,-64.7%,7.2%,71.0*,21.8*
CCC(C(=O)OCC(=O)NCc1ccc2c(c1)OCO2)c1ccccc1 (stereo not drawn),·,-4.6%,·,·
CCN(CC)c1ccc(/C=N/OCC(=O)N2CCCc3ccccc32)cc1,-15.3%,-19.2%,18.6,-1.1
O=C(O)c1cc(C(=O)O)nc(C(=O)O)c1,5.2%,·,·,·
O=C(CCc1ccccc1)c1nnc(-c2ccccc2)o1,-2.0%,-1.1%,42.0,30.4*
Cc1ccc(C(=O)c2ccc(O)cc2)cc1C,-17.0%,-18.3%,51.7,17.6*
COc1cccc(CN(C)CC(=O)Nc2ccccc2C(C)C)c1,·,0.9%,-3.2,-2.7
Cc1ccccc1OC(=O)n1c(=S)oc2cc(Cl)ccc21,-36.4%,-29.9%,43.0,15.6*
O=C(COc1ncnc2ccccc12)NCCc1ccccc1,·,2.8%,-6.7,5.4
CCOc1ccc(CNC(=O)CCC(=O)N2Cc3ccccc3Oc3ncccc32)cc1,-3.3%,-1.1%,1.9,-2.5
COc1cccc(C2c3[nH]c4ccccc4c3C[C@H]3C(=O)N(CCCOC(C)C)CC(=O)N23)c1 (stereo partly drawn),1.2%,0.4%,-10.4,7.3
NNC(=O)c1ccc(COc2cccc3ccccc23)cc1,?,-51.0%,-7.9,-6.1
CN1CCN(S(=O)(=O)c2ccc(NC(=S)NC(=O)c3ccccc3)cc2)CC1,-5.4%,-6.0%,35.7,20.7*
C=CCN1CCN(C(=O)c2oc3ccccc3c2C)CC1,1.1%,-4.4%,20.7,20.3*
N#Cc1c2n(c(=S)n(-c3ccccn3)c1=O)CCCCC2,?,-0.7%,24.8,16.2*
O=C(NC(=S)Nc1ccc2c(c1)OCO2)c1ccccc1,-3.4%,4.8%,102.0*,47.1*
COc1ccccc1Nc1ccc(C(=O)NC2CCCCC2)cn1,-9.8%,-5.1%,31.1*,19.2*
Cc1cccc(C)c1OCCCN1CCCC1,7.2%,-8.9%,-22.2,-3.8
Cc1ccc(NC(=O)c2ccc3nc(N4CCOCC4)sc3c2)c(Cl)c1,1.0%,2.2%,4.0,16.3*
Cc1ccc(NC(=O)CCN2C(=O)NC(C)(C)C2=O)cc1F,·,2.0%,·,·
CC(=O)c1ccc(N2CCN(C(=O)c3c(-c4ccccc4Cl)noc3C)CC2)cc1,6.7%,5.9%,8.7,-2.6
COc1ccc(OCCOc2ccc(C)nc2[N+](=O)[O-])cc1,-9.0%,-19.2%,92.8*,48.6*
Cn1c(-c2ccccc2)cc2c3no[n+]([O-])c3ccc21,-121.2%,-21.2%,68.0*,27.5*
CCN(CC)S(=O)(=O)c1ccc(NC(=O)c2ccc(OCC3CCCO3)cc2)cc1 (stereo not drawn),·,12.5%,·,·
SMILES,NS1 inh,SARS PLpro yeast,Shiga inhibitor,CHX counter
CCOc1ccc(S(=O)(=O)N2CCC(C(=O)NCC3CCCO3)CC2)cc1Cl (stereo not drawn),4.1%,-0.4%,-18.0,-1.3
CCOC(=O)c1cccc(Nc2ncnc3ccccc23)c1,-38.9%,-33.1%,32.2*,25.4*
CCOC(=O)c1nc(C)nc(Sc2n[nH]c(-c3cc(C(F)(F)F)cc(C(F)(F)F)c3)n2)c1C,-5.4%,-2.7%,-10.7,-0.9
C=CCNc1nc(Cl)nc(Nc2cc(Cl)ccc2OC)n1,22.0%,6.1%,-11.4,-3.1
CN(c1ccccc1)S(=O)(=O)c1ccc(NC(=O)c2ccco2)cc1,·,1.2%,19.7,13.8
CC1=NN(c2ccc(Cl)cc2)C(=O)C1,·,1.9%,-8.7,1.4
O=C(Cc1cccs1)N/N=C/C=C/c1ccccc1,6.3%,-2.3%,58.7*,25.4*
CCOc1ccc(C(=O)NC(=S)NCCCN2CCOCC2)cc1,-2.9%,1.3%,-4.3,-2.4
CC(C)(C)C1CCc2[nH]c3ccccc3c(=O)c2C1 (stereo not drawn),-278.3%,-41.6%,8.6,13.2
COc1ccc(Br)cc1-c1noc(-c2ccncc2)n1,-1.5%,2.2%,-18.1,11.5
CN(CC(=O)NCCc1ccccc1)S(=O)(=O)c1ccc(Br)cc1,-5.3%,3.4%,-21.9,8.2
Nc1nnc(SCc2ccccc2Cl)s1,-53.0%,·,35.2,23.5
O=C1CCC(=O)N1CCSC(=S)N1CCOCC1,-8.3%,-0.5%,40.8*,8.2
COC(=O)c1sccc1NC(=O)Nc1cccc(OC)c1,-36.1%,-11.3%,39.8*,45.3*
c1ccc(OCCSc2nnc3sc4ccccc4n23)cc1,-50.4%,-12.5%,44.8*,15.6
N#Cc1c(Cl)nsc1NN,·,-13.6%,69.9*,29.5*
